Source: PubChem (several laboratories)
esBAF inh: blocks esBAF chromatin remodeling in mouse ES cells | Bmi1-luciferase knock-in reporter, 24 h; 100% = twice the neutral-well signal | reporter increase, % at 12.5 µM | hit rate 2% among 350,000 | AID 602393; in the data active means activation above about 40%; inconclusive means no clear call, values can overlap the other calls;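 further: 0% = median of the plate's neutral control wells and 100% = double that signal; a rise in the Bmi1 reporter signal indicates esBAF inhibition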
A3G deaminase: inhibitors of human APOBEC3G DNA deaminase. Q9HC16. recombinant A3G, ssDNA deamination FAM/TAMRA fluorescence. inhibition, % at 20 µM. hit rate 0.28% among 330,000. AID 493012;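 active means inhibition of at least 40% at 20 µM, with no more than 30% in the related APOBEC3A deaminase screen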;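 further: plate controls were DMSO wells with A3G for no effect and wells lacking A3G enzyme for full effect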
Target sequence (Q9HC16 whole entry, looked up): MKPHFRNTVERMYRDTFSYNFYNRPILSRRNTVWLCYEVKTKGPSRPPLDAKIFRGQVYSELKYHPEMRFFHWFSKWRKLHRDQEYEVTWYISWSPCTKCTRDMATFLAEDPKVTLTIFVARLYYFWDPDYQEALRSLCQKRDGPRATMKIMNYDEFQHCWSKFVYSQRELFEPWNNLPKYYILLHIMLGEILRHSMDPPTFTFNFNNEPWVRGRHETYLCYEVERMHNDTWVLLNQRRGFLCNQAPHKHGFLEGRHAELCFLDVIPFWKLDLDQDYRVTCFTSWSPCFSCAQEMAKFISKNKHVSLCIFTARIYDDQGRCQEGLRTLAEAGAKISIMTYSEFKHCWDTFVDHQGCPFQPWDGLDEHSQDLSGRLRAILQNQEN
Wnt bcat act: Wnt/beta-catenin pathway activation; AID 743398; Wnt/beta-catenin reporter cell assay, activator, plate reader; activation, % at 9.35 µM; hit rate 1.2% among 300,000; in the data active means activation above about 30%, passing the limit was not always enough; inconclusive means no clear call, values can overlap the other calls;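 further: 0% = neutral control wells and 100% = positive control wells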
A3A deaminase: blocks human APOBEC3A ssDNA deamination; hit rate 0.41% among 330,000; inhibition, % at 20 µM; AID 493011; recombinant A3A, FAM/TAMRA ssDNA deamination fluorescence;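 active means at least 40% inhibition at 20 µM here, with at most 30% in a related deaminase screen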;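 further: plate controls were A3A with DMSO for no effect and wells lacking A3A enzyme for full effect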
Target sequence (P31941 whole entry, looked up): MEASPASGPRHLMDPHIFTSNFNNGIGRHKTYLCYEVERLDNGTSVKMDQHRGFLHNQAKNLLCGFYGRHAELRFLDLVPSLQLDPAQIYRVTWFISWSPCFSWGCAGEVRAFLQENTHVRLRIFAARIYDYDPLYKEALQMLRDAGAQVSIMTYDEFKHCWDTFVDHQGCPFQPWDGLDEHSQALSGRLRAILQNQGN
MITF act: activators of MITF-driven TRPM1 promoter activity in SK-MEL-5 cells | SK-MEL-5 TRPM1-promoter luciferase, 24 h; % of positive control, neutral wells = 0 | activation, % at 12.5 µM | hit rate 0.75% among 300,000;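 active means mean activation of at least 80% with every replicate also reaching 80%; inconclusive means mean reaches 80% but some replicate falls short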;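 further: 0% = neutral control wells and 100% = parthenolide positive control wells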
PHOSPHO1 block: PHOSPHO1 (human) inhibition. Q8TCT1. recombinant PHOSPHO1, absorbance phosphatase assay. inhibition, % at 13.3 µM. hit rate 1.1% among 290,000. AID 1565; in the data active means inhibition above about 60%
Starred values were filed as active, the others as inactive; u = inconclusive; x = no result shown; ! = not confirmed by another sample. Shown are actives, neighbours in structure and some others; about 3.6% of the full set was active somewhere.

SMILES | esBAF inh | A3G deaminase | Wnt bcat act | A3A deaminase | MITF act | PHOSPHO1 block
Oc1c(C(c2ccco2)N2CCN(C(c3ccccc3)c3ccccc3)CC2)sc2ncnn12 (stereo not given) | 3 | -15 | -5 | -4 | -7 | 88*
CC(c1ccco1)N(C(=O)COc1ccc(Cl)cc1Cl)c1ccccn1 (stereo not given) | 27 | 6 | 18 | 2 | 105* | 7
CC1CCN(S(=O)(=O)c2ccc(C(=O)Nc3nnc(C4=COCCO4)o3)cc2)CC1 | x | -3 | -2 | 0 | -9 | 3
C[C@H]1CN([C@@H](C)CO)C(=O)c2cc(C#Cc3ccccc3F)cnc2O[C@@H]1CN(C)S(=O)(=O)c1ccccc1F | 4 | x | x | x | x | x
CC1CN(Cc2ccccc2)c2nc3c(c(=O)[nH]c(=O)n3C)n2C1 (stereo not given) | x | -2 | 34* | -2 | -1 | 47
CN(C)S(=O)(=O)c1ccc(C(=O)NCCSc2ccccc2)cc1 | 53* | -7 | x | -1 | 41 | 1
C[C@H]1CN([C@@H](C)CO)C(=O)c2cc(C#Cc3ccncc3)cnc2O[C@@H]1CN(C)Cc1ccncc1 | -4 | x | x | x | x | x
CC1CCN(c2ccc(C(=O)NCc3cccs3)cn2)CC1 | 59* | -4 | x | -1 | 77 | -9
N#Cc1c(N)nc(N)nc1Nc1ccc(Br)cc1 | x | -14 | 29 | -4 | 4 | 46
NC(=O)c1c(N)[nH]c(C(=O)c2ccccc2)c1-c1ccc(Br)cc1 | x | x | -2 | x | x | x
CCOc1cccc2sc(NN)nc12 | x | x | -2 | x | -22 | 61*
CC(Sc1ccc(Br)cc1)C(N)=O (stereo not given) | -5 | 0 | -3 | 102* | 19 | -15
N=c1n(N)c2ccccc2n1CC(=O)c1ccc(Br)cc1 | 52* | -4 | 2 | 4 | x | 3
Clc1ccc(-c2nc(Cc3ccccc3Cl)no2)cc1 | 32 | -5 | x | -2 | 68 | 17
COc1ccc(-c2cnc3c(c2)C(=O)N([C@H](C)CO)C[C@H](C)[C@@H](CN(C)Cc2ccc(C(=O)O)cc2)O3)cc1 | 2 | x | x | x | x | x
O=C(N[C@H]1CC[C@@H](CCn2cc(-c3ccccc3F)nn2)O[C@H]1CO)c1ccc2c(c1)OCO2 | 7 | x | x | x | x | x
COc1cccc(/C=C2\SC(N3CCCC(C)C3)=NC2=O)c1OC (stereo not given) | 73* | -10 | 3 | -4 | 65 | 24
C[C@H]1CCCCO[C@@H](CN(C)C(=O)c2ccccc2)[C@@H](C)CN([C@@H](C)CO)C(=O)c2cc(NC(=O)C3CCCCC3)ccc2O1 | 0 | x | x | x | x | x
CCN(C(=O)CN1C(=O)S/C(=C\c2cccc(Cl)c2)C1=O)C1CCS(=O)(=O)C1 (stereo not given) | 11 | -8 | -1 | -4 | 6 | -17
C=CCn1c(O)c(N=Nc2ccccc2[N+](=O)[O-])c2ccccc21 | 58* | x | 1 | x | x | x
COc1ccc(C(=O)/C=C/c2ccccc2)c(O)c1 | 27 | -7 | 0 | 2 | x | -5
COc1ccc(Cn2nnc(C(=O)Nc3ccc4c(c3)OCCO4)c2N)cc1Br | 5 | 3 | 9 | 0 | 18 | 38
CCCNC(=O)c1cc(-c2ccc(Br)cc2)on1 | 14 | -3 | x | -1 | 76 | -7
C[C@H](O)C#Cc1ccc2c(c1)O[C@@H](CN(C)Cc1ccccc1)[C@@H](C)CN([C@H](C)CO)S2(=O)=O | -2 | x | x | x | x | x
COc1ccccc1N1CCN(CC(=O)c2ccc(F)cc2)CC1 | 42* | -1 | 0 | -9 | x | 39
SMILES | esBAF inh | A3G deaminase | Wnt bcat act | A3A deaminase | MITF act | PHOSPHO1 block
CC(C)NC(=O)CCc1nnc(Cc2cccc(C(F)(F)F)c2)o1 | 67* | 0 | 3 | 0 | 53 | 41
CC=Cc1ccc2n(c1=O)C[C@H]1[C@H](CO)[C@@H](C(=O)NCC)[C@@H]2N1C(=O)Nc1cc(F)ccc1F (mixture of isomers) | 3 | x | x | x | x | x
NC1CCCCC1N=Cc1c(O)n(CCc2ccc(F)cc2)c(=O)[nH]c1=O (stereo not given) | 3 | x | x | x | -18 | 6
COc1cc(C(=S)N2CCCC2)ccc1OCc1ccc(C)cc1 | 47* | -5 | 9 | -3 | 66 | 35
CC(C)(C)C1CCc2c(sc(NC(=O)c3ccco3)c2C(N)=O)C1 (stereo not given) | 12 | 2 | x | 3 | 77 | -4
CCC(=O)N(C)C[C@H]1Oc2cc(-c3ccccc3C)ccc2S(=O)(=O)N([C@@H](C)CO)C[C@@H]1C | -1 | x | x | x | x | x
O=C(Nc1ccccc1)c1ccc(-c2ccccc2Cl)o1 | 53* | -13 | 29 | -4 | 89* | -14
O=C(C[C@@H]1CC[C@H](NC(=O)CCN2CCCCC2)[C@@H](CO)O1)Nc1nccs1 | -6 | x | x | x | x | x
Cn1nccc1-c1ccc(C(=O)NCc2ccc(Cl)cc2)c2occc12 | 80* | x | x | x | x | x
NC(=O)c1c(NC(=O)c2ccc(F)cc2Cl)sc2c1CCC2 | 49* | -11 | 10 | -1 | 60 | x
Oc1ccccc1C=NNC(=S)Nc1ccc(F)cc1 | -1 | x | 12 | x | -3 | x
Clc1nssc1=Nc1ccc(Br)cc1 | x | x | 5 | x | -11 | 80*
Cc1cccnc1NC(=O)Nc1cccc(F)c1 | 48* | x | 3 | x | x | x
COc1ccc(-c2csc(Nc3ncccn3)n2)cc1C | u | -9 | 38* | -3 | 73 | 33
COc1cc2cnc(-c3ccccc3)c(-c3cc(OC)c(OC)c(OC)c3)c2cc1OC | 3 | -2 | -3 | 4 | 8 | x
COc1ccc(-c2oc3ccccc3c(=O)c2OC(C)=O)cc1 | 75* | 0 | -4 | 2 | 46 | -12
CN(C)S(=O)(=O)c1cccc(NC(=O)c2cc3ccccc3o2)c1 | 50* | 1 | x | -2 | x | 2
CC(C)C(=O)Nc1cccc(NC(=O)c2cc3ccccc3o2)c1 | 72* | -2 | 27 | -2 | x | 0
CCOc1ccccc1N1Cc2ccccc2C1 | -4 | 0 | -10 | -1 | -8 | 6
Cc1ccc([N+](=O)[O-])cc1-c1ccc(/C=C(\C#N)c2[nH]nc(N)c2C#N)o1 | 83* | x | u | x | 43 | 6
CCOc1cccc(/C=C/c2ccc3cccc(O)c3n2)c1O | 87* | -7 | 48* | -3 | 20 | 28
Cc1ccc(-c2ccc([C@@H]3[C@@H](CO)N4CCCCN(S(=O)(=O)c5ccccc5C)C[C@H]34)cc2)cc1 | -1 | x | x | x | x | x
O=C(O)c1ccc(-c2noc(-c3ccccc3Cl)n2)cc1 | 3 | -12 | 39* | -1 | 13 | x
